Our source for the relative cell viability values is the supplement of paper PMC10670038.

± gives the standard deviation of the averaged measurements. Over roughly 2,000 compounds, “relative cell viability vs DMSO, compound + 0.2 uM CuET” has its median near 1; the lowest 2% begin near 0.25. This is one part of a sample in which the lowest values are shown more often than they occur.

This assay relates to TE10. In words: relative cell viability vs DMSO, compound + 0.2 uM CuET (fraction); TE10 is an esophageal squamous carcinoma line; higher = less cytotoxic. The note with it: 2 µM; co-treatment: CuET (bis(diethyldithiocarbamate)copper) 0.2 uM; 48 h. As to the method: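 TE10 ESCC cells (1,000/well, 384-well plates) were treated with Selleck bioactive library compounds at 2 uM combined with 0.2 uM CuET (copper diethyldithiocarbamate) for 48 h. Viability was read by CellTiter-Glo and expressed relative to DMSO wells. Two technical replicates (A, B).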
As for `CCc1cnn2c(NCc3ccc[n+]([O-])c3)cc(N3CCCC[C@H]3CCO)nc12`, the relative cell viability amounted to 0.842 ± 0.12.
For `COCC[n+]1c2c(n(Cc3cnccn3)c1C)C(=O)c1ccccc1C2=O` [YM155 (Sepantronium Bromide)] the value was 0.111 ± 0.0058; for `CCCCCCCCCCCCCCCc1cccc(O)c1C(=O)O` [Anacardic Acid], 1.26 ± 0.019.
For `CC1(C)Cc2c(-c3ccccc3)c(-c3ccc(Cl)cc3)c(CC(=O)O)n2C1` [Licofelone] the value was 1.17 ± 0.023.
For `N#Cc1ccc2[nH]c(O)c(-c3ccc(CN4CCOCC4)cn3)c2c1` the value was 1.4 ± 0.13.
Consider `Cc1nc2ccc(-n3ncc(C(=O)c4cc5ccccc5[nH]4)c3N)cc2[nH]1`, for which the relative cell viability is 0.987 ± 0.053.
In the case of `CN(C)C(=S)NN=C(c1ccccn1)c1ccccn1`, the relative cell viability worked out at 0.943 ± 0.047.
With `O=C(Nc1cccc(Cl)c1)c1ccccn1` the figure was 1.24 ± 0.1; with `Clc1ccc(NN=C(c2ccccc2)c2ccccn2)nc1`, 0.03199 ± 0.00018.
With `CC(=O)N[C@@H](CC(C)C)C(=O)N[C@@H](CC(C)C)C(=O)N[C@H](C=O)CCCNC(=N)N` [Leupeptin Hemisulfate] the figure was 1.16 ± 0.025; with `N#CC(=Cc1ccc(-c2cc(Cl)ccc2Cl)o1)C(=O)Nc1cccc2ncccc12`, 1.06 ± 0.03; with `COc1cc(C=CC(=O)N2CCC=CC2=O)cc(OC)c1OC` [Piperlongumine], 0.392 ± 0.035.
For `CC(NC(=O)Cc1cc(F)cc(F)c1)C(=O)NC1C(=O)N(C)c2ccccc2-c2ccccc21` (centres undefined) the value was 0.97 ± 0.13; for `CC1=NN(c2ccc(C(=O)O)cc2)C(=O)C1=Cc1ccc(-c2cc(C)c(C)cc2[N+](=O)[O-])o1`, 0.872 ± 0.091.
Turning to `Cc1nc(-c2cn3c(n2)-c2ccc(-c4cnn(C(C)(C)C(N)=O)c4)cc2OCC3)n(C(C)C)n1`, the relative cell viability is 0.675 ± 0.072.
As for `OCc1ccc(-c2ccc(-c3ccc(CO)s3)o2)s1`, the relative cell viability is 0.225 ± 0.01.
Turning to `CC(=O)OCC(=O)[C@@]12N=C(C)O[C@@H]1C[C@H]1[C@@H]3CCC4=CC(=O)C=C[C@]4(C)[C@H]3[C@@H](O)C[C@@]12C` [Deflazacort], the relative cell viability amounted to 1.03 ± 0.012.
With `CCOc1nc2cccc(C(=O)O)c2n1Cc1ccc(-c2ccccc2-c2nnn[nH]2)cc1` [Candesartan] the figure was 1.06 ± 0.031; with `CN(C)Cc1cccc(N=C(c2ccccc2)c2c(O)[nH]c3cc(C(N)=O)ccc23)c1`, 0.952 ± 0.014.
In the case of `Cc1[nH]c2ccccc2c1C1=C(NCCc2ccc(F)cc2)C(=O)N(C)C1=O`, the relative cell viability is 1.17 ± 0.023.
For `Cc1[nH]c2ccccc2c1CCNC(=O)c1cccs1` the value was 1.01 ± 0.15; for `Cc1[nH]c2ccccc2c1CCNCc1ccc(/C=C/C(=O)NO)cc1` [Panobinostat (LBH589)], 0.151 ± 0.0045.
Turning to `COc1c(O)cc2c(c1O)[C@@H]1O[C@H](CO)[C@@H](O)[C@H](O)[C@H]1OC2=O` [Bergenin], the relative cell viability was determined as 1.18 ± 0.021.
For `CN1CCC(NC(=O)c2cc(-c3c(O)cc(O)cc3Oc3ccc([N+](=O)[O-])cc3)on2)CC1` the value was 0.6427 ± 0.0019; for `NC1CC1c1ccc(-c2cccc(O)c2)cc1` (centres undefined), 1.13 ± 0.036.
With `O=C(C=Cc1ccccc1)NC(NC(=S)Nc1ccc(Cl)cc1)C(Cl)(Cl)Cl` (centres undefined) the figure was 0.908 ± 0.014; with `Cn1cc(/C=C/C(=O)c2cccc(F)c2)cc1/C=C/C(=O)NO`, 0.872 ± 0.12.
With `O=C(/C=C/c1cccc(S(=O)(=O)Nc2ccccc2)c1)NO` [Belinostat (PXD101)] the figure was 0.195 ± 0.017; with `COC1C(O)CC(=O)OC(C)CC=CC=CC(OC2CCC(N(C)C)C(C)O2)C(C)CC(CC=O)C1OC1OC(C)C(OC2CC(C)(O)C(O)C(C)O2)C(N(C)C)C1O` (centres undefined) [Spiramycin], 1.11 ± 0.0071.
In the case of `COC(=O)CC(NC(=O)C(C)NC(=O)C(NC(=O)OCc1ccccc1)C(C)C)C(=O)CF` (centres undefined), the relative cell viability came to 1.3 ± 0.057.
Take `CCCCc1nc2cc(/C=C/C(=O)NO)ccc2n1CCN(CC)CC` [Pracinostat (SB939)]: the relative cell viability is 0.2435 ± 0.00015.
As to `CN(C)Cc1ccc(S(=O)(=O)n2ccc(/C=C/C(=O)NO)c2)cc1` [Resminostat], the relative cell viability was found to be 0.848 ± 0.19.
As for `COc1cc2c(cc1NS(=O)(=O)c1ccc(Br)cc1C)n(C)c(=O)n2C`, the relative cell viability is 1.17 ± 0.15.
With `CCCC(=O)Nc1cccc(NC(=O)c2ccccc2Br)c1` the figure was 1.01 ± 0.16; with `O=C(O)CCNc1cc(N2CCc3ccccc3CC2)nc(-c2ccccn2)n1`, 0.765 ± 0.0059.
With `CNc1nc(Nc2cnn(C3CCN(C4COC4)CC3F)c2Cl)ncc1C(F)(F)F` (centres undefined) the figure was 1.195 ± 0.0015.
`Nc1cccc(-c2cc3c(Oc4cccc(O)c4)ncnc3[nH]2)c1`: the relative cell viability was 0.976 ± 0.062.
For `CC(C)Oc1ccc(-c2cnc3c(-c4ccnc5ccccc45)cnn3c2)cc1` the value was 1.15 ± 0.088; for `COc1ccc(-c2cnc3c(-c4cccc5ncccc45)cnn3c2)cc1`, 1.17 ± 0.13.
